Experimental data: PMC4336329 (PLoS ONE, 2015)
In all, about 310,000 compounds went through this assay and about 14,000 (4.5%) showed an effect of 50% or more. The effect is printed as a negative number. The entries come from a sample that favours strong results as a whole.

Each compound was assayed against human ether-à-go-go-related gene (hERG) potassium channel (human, UniProt Q12809) (assay: primary screen, population patch clamp on CHO cells stably expressing hERG; higher = less effect of the substance).
Chain of human ether-à-go-go-related gene (hERG) potassium channel (Q12809 whole entry, looked up): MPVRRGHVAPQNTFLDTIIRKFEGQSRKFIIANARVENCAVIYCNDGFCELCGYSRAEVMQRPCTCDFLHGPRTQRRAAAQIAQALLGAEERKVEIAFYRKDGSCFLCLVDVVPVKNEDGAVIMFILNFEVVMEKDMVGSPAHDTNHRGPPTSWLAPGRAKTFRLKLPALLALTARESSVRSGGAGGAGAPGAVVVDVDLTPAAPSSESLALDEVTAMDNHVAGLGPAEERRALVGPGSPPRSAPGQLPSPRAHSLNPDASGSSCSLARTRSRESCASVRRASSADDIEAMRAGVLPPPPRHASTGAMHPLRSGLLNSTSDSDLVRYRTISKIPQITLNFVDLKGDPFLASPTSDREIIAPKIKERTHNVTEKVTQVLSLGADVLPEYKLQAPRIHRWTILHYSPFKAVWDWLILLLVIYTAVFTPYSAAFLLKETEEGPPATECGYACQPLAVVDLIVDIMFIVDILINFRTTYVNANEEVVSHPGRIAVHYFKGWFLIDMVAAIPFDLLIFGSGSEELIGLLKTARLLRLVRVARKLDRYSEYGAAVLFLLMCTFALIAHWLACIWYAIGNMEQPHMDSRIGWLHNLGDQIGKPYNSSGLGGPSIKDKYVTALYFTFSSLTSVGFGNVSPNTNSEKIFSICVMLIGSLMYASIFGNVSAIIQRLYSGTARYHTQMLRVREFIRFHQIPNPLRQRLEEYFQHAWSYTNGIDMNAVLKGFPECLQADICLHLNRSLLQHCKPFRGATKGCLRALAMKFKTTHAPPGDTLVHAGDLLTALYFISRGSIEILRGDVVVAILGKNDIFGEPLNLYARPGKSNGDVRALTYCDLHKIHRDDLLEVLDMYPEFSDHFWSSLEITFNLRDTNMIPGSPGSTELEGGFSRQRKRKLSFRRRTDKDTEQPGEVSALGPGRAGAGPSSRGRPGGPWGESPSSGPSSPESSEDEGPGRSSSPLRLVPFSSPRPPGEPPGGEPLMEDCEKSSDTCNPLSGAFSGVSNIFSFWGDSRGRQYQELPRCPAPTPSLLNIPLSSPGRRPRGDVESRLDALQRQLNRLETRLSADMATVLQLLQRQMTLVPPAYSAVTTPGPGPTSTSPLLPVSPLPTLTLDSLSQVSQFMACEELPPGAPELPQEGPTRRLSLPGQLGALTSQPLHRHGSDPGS
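Note: peak tail current of the secondary pulse compared with the same well before compound.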

Row | Compound | hERG current change (%, negative = inhibition) at 10uM [%]
1 | CCCc1nc(N)c(C#N)c(-c2ccco2)c1CC | 14.3
2 | CNC(=O)c1ccsc1NC(=O)c1ccc(Cl)s1 | -0.512
3 | O=C(NCC(O)c1ccc([N+](=O)[O-])cc1)c1cccc(S(=O)(=O)N2CCCC2)c1 (stereo not drawn) | -66.8
4 | COc1ccc(C)cc1NC(=O)c1cccc(-c2ccc(OC(C)=O)cc2)c1 | 28.5
5 | CC(=O)NCCC(=O)Nc1cc(S(=O)(=O)N2CCCCC2)ccc1N1CCN(C)CC1 | -9.13
6 | CC(C)CNC(=S)N1CCC(NC(=O)C23CC4CC(CC(C4)C2)C3)CC1 | -7.73
7 | O=[N+]([O-])c1ccc(O)c(/C=N/n2cnc3ccccc32)c1 | 19.2
8 | O.[I-].c1ccc2[nH]c(-c3cc[nH+]c4ccccc34)nc2c1 | -12.6
9 | O=C(O)CC1(CC(=O)Nc2cc(C(F)(F)F)cc(C(F)(F)F)c2)CCCCC1 | 18.6
10 | CCNC(=O)NS(=O)(=O)c1cnccc1Nc1cccc(Cl)c1 | 25.1
11 | CCN(CC)S(=O)(=O)c1cc(NC(=O)CSc2nc3c(cc2C#N)C(=O)CC(C)(C)C3)ccc1C | 4.51
12 | CCOc1ccc(N2CC(NC(=O)c3cccc4ccccc34)CC2=O)cc1 (stereo not drawn) | 3.75
13 | CCCCc1cc(=O)oc2c3c(cc(OCC(=O)NCCCO)c12)OC(C)(C)CC3 | -18.1
14 | Cn1cnc2c(oc3ccccc32)c1=O | 9.26
15 | Cc1ccc(Cn2ccc(NC(=O)c3cc(-c4ccc(Cl)cc4)on3)n2)cc1 | 17.3
16 | O=[N+]([O-])c1ccc2sc(SCc3nc4ccccn4c3Br)nc2c1 | 20.2
17 | COc1cc(C(=O)N[C@@H](Cc2c[nH]c3ccccc23)C(=O)O)cc(OC)c1OC | -53.1
18 | CC(=O)N1CCCN(Cc2cn(-c3ccc(C)cc3)nc2-c2cccc(C)c2)CC1 | -43
19 | CCOC(=O)c1ccc(NC(=S)N2CCN(CCN=CC3=C(O)CC(c4ccccc4)CC3=O)CC2)cc1 (stereo not drawn) | -19.9
20 | COc1ccc(NC(=O)CSc2nnc(C3CC3)n2C)cc1S(=O)(=O)N1CCOCC1 | -0.595
21 | Nc1c(-c2ccccc2)cnn1-c1cccc(C(F)(F)F)c1 | 1.64
22 | CCOC(=O)c1[nH]c(C)c(C(=O)N2CCc3c([nH]c4ccccc34)C2c2ccccn2)c1C (stereo not drawn) | -0.347
23 | COc1ccc(OCCCN2CCCCCC2)cc1.O=C(O)C(=O)O | -19.3
24 | Cc1ccc([N+](=O)[O-])cc1S(=O)(=O)NCCc1cn2ccccc2n1 | -2.95
25 | COc1c(C)cc(C(=O)C2CCCN(C(=O)/C=C/c3ccccn3)C2)cc1C (stereo not drawn) | -15.8
26 | Cc1nc(CN(C)C(=O)c2ccccc2OC2CCN(S(C)(=O)=O)CC2)cs1 | 3.35
27 | COc1ccc(C2c3ccc4ccccc4c3Oc3ncn(CCN4CCOCC4)c(=N)c32)cc1 (stereo not drawn) | -74.1

Row | Compound | hERG current change (%, negative = inhibition) at 10uM [%]
28 | O=C(COc1ccccc1)N(Cc1cc2ccccc2[nH]c1=O)CC1CCCO1 (stereo not drawn) | -1.24
29 | COc1ccc2c(c1OC)C(=O)OC2c1c(O)n(Cc2ccc(F)cc2)c(=O)[nH]c1=O (stereo not drawn) | 3.09
30 | CN(C)C(=O)/C(=C/c1cn(-c2ccccc2)nc1-c1cccc([N+](=O)[O-])c1)NC(=O)c1ccccc1 | -29.1
31 | C/C(=N\Nc1ccccc1Cl)c1ccc(-n2ccnc2)cc1 | -7.1
32 | COc1cc(CN2CC3CC(C2)c2cccc(=O)n2C3)cc(OC)c1OC (stereo not drawn) | -6.41
33 | COc1ccc(N2C(=O)CC(N3CCN(c4ccccc4)CC3)C2=O)cc1 (stereo not drawn) | 8.93
34 | O=C(CCCN1C(=O)/C(=C/c2ccccc2Cl)SC1=S)NNC(=O)c1ccccc1Cl | 29.8
35 | COc1cc2c(=O)n(CC3CCCO3)c(=O)n(CC(=O)Nc3ccccc3)c2cc1OC (stereo not drawn) | -2.85
36 | CCCCN(CCCC)CC(O)COc1ccccc1Br.Cl (stereo not drawn) | -40.6
37 | O=C(N/N=C/c1ccsc1)c1ccc2ccccc2n1 | -2.2
38 | O=C(CCC1CCCC1)N1CCN(C(=O)COc2ccccc2)CC1 | -28.8
39 | CCC(=O)Oc1ccc2c(C)cc(=O)oc2c1C | 0.0333
40 | CCOC(=O)CSCC(=O)Nc1cc(C)ccc1C | 0.851
41 | CCOc1ccc(S(=O)(=O)N2CCOCC2)cc1NC(=O)CSCc1ccc(C)cc1 | -53.2
42 | Cc1cc(=O)oc2cc(OS(C)(=O)=O)ccc12 | 4.31
43 | O=c1[nH]c(CN2CCN(S(=O)(=O)/C=C/c3ccccc3)CC2)nc2ccccc12 | -66.5
44 | COc1cc(OC)cc(-c2nnc(SCc3ccc(C(=O)O)cc3)o2)c1 | -71.6
45 | Cc1ccc2c(c1)N(C(=O)CCC(=O)NCCN1CCOCC1)CCO2 | -5.63
46 | CCN(CC)CCNC(=O)c1c(O)c2ccccc2n(Cc2ccccc2)c1=O.Cl | -63
47 | O=C(CCN1CCN(C(c2ccccc2)c2ccccc2)CC1)N/N=C/c1ccc(O)cc1 | -54.8
48 | Cc1nc([N+](=O)[O-])c(NCCO)n1Cc1ccccc1 | 8.23
49 | Cc1ccc(-c2noc(CN(C(=O)CCN3C(=O)c4ccccc4C3=O)C(C)C)n2)cc1 | -63.6
50 | Cc1noc(C)c1COc1ccc(C(=O)N2CCN(c3ccccc3O)CC2)cc1 | -14.4
51 | CC(C)Cn1c2nc3ccccc3nc2c2c(=O)n(CCN3CCOCC3)cnc21 | -48.1
52 | N#Cc1ccccc1Cn1c(-c2cscn2)nc2ccccc21 | -7.78
53 | CC[n+]1c(C)sc2cc(C)ccc21.[I-] | 15
54 | O=C(O)C1CC(=O)N(c2ccc(F)cc2)C1 (stereo not drawn) | 14.1
